# High-throughput results (PubChem BioAssay)
# Most compounds without a hit are left out; they make up all but 1.1% or so of the library.
# ALOX12 inh – Primary qHTS assay for inhibitors of human arachidonate 12S-lipoxygenase (ALOX12): Round 2 | AID 1671190, 2021 | Polyunsaturated fatty acid lipoxygenase ALOX12 (Homo sapiens), P18054 | actives 1.1% (n = 580,000) | Potency, µM (highest dose often 108 µM), for the others: at the top dose activity change, negative = inhibition, usual class: inhibitors | purified 12hLO, xylenol orange hydroperoxide absorbance; further: on the % scale 0 is the no-effect control and ±100 the full control effect
# Target sequence (P18054 whole entry, looked up): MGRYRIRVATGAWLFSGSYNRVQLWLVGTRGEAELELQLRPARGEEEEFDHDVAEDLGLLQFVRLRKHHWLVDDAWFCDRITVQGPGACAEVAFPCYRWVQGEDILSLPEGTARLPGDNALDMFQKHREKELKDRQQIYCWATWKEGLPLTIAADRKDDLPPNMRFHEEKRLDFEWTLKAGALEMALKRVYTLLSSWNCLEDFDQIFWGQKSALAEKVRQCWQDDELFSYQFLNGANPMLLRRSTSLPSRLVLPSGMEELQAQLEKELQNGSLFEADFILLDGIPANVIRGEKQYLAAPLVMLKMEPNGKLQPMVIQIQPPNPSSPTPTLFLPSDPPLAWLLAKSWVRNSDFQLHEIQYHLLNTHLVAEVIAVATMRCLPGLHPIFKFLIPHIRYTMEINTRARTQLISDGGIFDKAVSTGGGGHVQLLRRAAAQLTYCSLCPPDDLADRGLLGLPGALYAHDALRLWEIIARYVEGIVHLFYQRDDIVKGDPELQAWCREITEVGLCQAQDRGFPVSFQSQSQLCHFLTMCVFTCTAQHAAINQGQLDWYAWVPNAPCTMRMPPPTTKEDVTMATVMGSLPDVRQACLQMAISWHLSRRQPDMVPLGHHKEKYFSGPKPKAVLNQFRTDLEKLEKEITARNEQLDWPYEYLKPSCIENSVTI
#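 Purified human 12hLO at 150 nM in 25 mM Hepes, 0.01% Triton X-100, pH 7.0, preincubated 15 min at room temperature with compound. Reaction started with 40 uM arachidonic acid, 30 min at room temperature. Hydroperoxide measured by Fe-xylenol orange, 573/405 nm absorbance ratio.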
# Eya2 phos inh – qHTS Assay for Inhibitors of the Phosphatase Activity of Eya2; recombinant Eya2, OMFP fluorescence dephosphorylation (OMFP is methylfluorescein phosphate); AID 488837, 2010; actives 0.006% (n = 330,000); Potency, µM (titrated, usually from 76.9 µM), without a hit: at the highest dose activity, negative = inhibition, hits mostly inhibitors; Protein phosphatase EYA2 (Homo sapiens), O00167; further: on the % scale 0 is the no-effect control and ±100 the full control effect
#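 Eya2 protein (added as 0.2 uM solution) was preincubated with compound for 10 min at ambient temperature in 50 mM HEPES pH 7.5, 50 mM NaCl, 5 uM MgCl2, 0.05% BSA, 1 mM DTT. OMFP (added at 50 uM) then reacted 10 min; fluorescence read at 485/525 nm.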
# PTAP TSG101 blk – qHTS Assay for Iinhibitors of HIV-1 Budding by Blocking the Interaction of PTAP/TSG101. Tumor susceptibility gene 101 protein (Homo sapiens), Q99816. Fluorescence polarization, FITC-PTAP peptide / Tsg101 binding. Potency, µM (doses to about 115 µM), without a hit: top-dose activity change, negative = inhibition, hits mostly inhibitors. 340,000 tested, under 10 active. AID 493005, 2010; active means well fitted inhibition curve with a large enough effect in the main read-out, with a control signal flat, not every such curve was filed as active; inconclusive means small, poorly fitted or top-dose-only effect, or effect the other way, or a change in a side signal; inactive means no such curve, though single readings can be large or run the other way; further: % of control where 0% means no effect
#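 Fluorescence polarization binding of Tsg101 binding domain (10 uM final) to FITC-labeled PTAP peptide (50 nM final) in HEPES pH 7.5 buffer with NaCl, Tween 20, EDTA, TCEP. Compounds added before peptide; binding 20 min at RT.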
# USP2a inh – qHTS Assay for Inhibitors of Ubiquitin-specific Protease USP2a Using CHOP2 as the Reporter; Ubiquitin carboxyl-terminal hydrolase 2 (Homo sapiens), O75604; actives 0.01% (n = 330,000); AID 463254, 2010; USP2 core, Ub-CHOP2 coupled fluorogenic reporter, 485/531; Potency, µM (top dose mostly 38.3 µM), for the others: at the highest dose activity change, negative = inhibition, most hits filed as inhibitors;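 further: plate controls were DMSO wells for no effect and full inhibition by NEM control for full effect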
#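 Deubiquitinase activity read as fluorescence (485/531 nm) after Ub-CHOP2 cleavage activates the enterokinase reporter on its substrate; USP2 core 10nM, Ub-CHOP2 and substrate 25nM each, 30min compound preincubation then 60min RT; data normalized to NEM, curves fitted.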
# Active calls of the source: *; u = inconclusive; x = no result shown; ! = not active in a repeat; [ ] = another dose, or the depositor's remark. Unless noted, the call rests on the fitted dose curve; in most records, active means well fitted curve in the direction sought with a large enough effect; inconclusive means small, poorly fitted or top-dose-only effect, or another doubt; inactive means no such curve, though single readings can be large; an effect the other way counts as inactive or inconclusive. Potency means the concentration at half of the fitted maximal effect.
SMILES,ALOX12 inh,Eya2 phos inh,PTAP TSG101 blk,USP2a inh
CSCCCN=C=S,-5.2%[176 µM],x,x,x
CCOc1cccc(CNCCc2c(C)[nH]c3ccc(OC(F)(F)F)cc23)c1O,39.8µM*,u,-7.4%,-4.4%
CCc1ccc(CNCCc2ccc(OC)cc2)cc1,2.51µM*,x,x,x
CC(C)C(=O)N1CC[C@@H]2COCCN(Cc3cccnc3)[C@@H]2C1,18.6%,x,x,x
COC1=CC=C2[C@H]3Cc4ccc(OC)c5c4[C@@]2(CCN3C)[C@H]1O5,58.9%,-20.6%,-0.4%,-1.7%
COc1ccc2c3c1OC1C(O)C=CC4C(C2)[N+](C)(C)CCC341 (stereo not given),44.7µM*,4.0%,-1.9%,-0.8%
O=C1NC(=O)N(Cc2ccco2)C(=O)/C1=C\c1cccn1CCOc1ccc(Cl)cc1,39.8µM*,6.0%,2.4%,-26.0%
COc1ccc(CN2C(=O)NC(=O)/C(=C\c3ccco3)C2=O)cc1,39.8µM*,-0.3%,-0.6%,3.4%
Cn1nc(-c2ccc3ccccc3c2)cc1[C@H]1CN2CC[C@H]1C[C@@H]2CNS(=O)(=O)c1cccs1,55.2%,x,x,x
O=C1NC(=O)[C@]2(Cc3ccccc3N3CCN(c4ccccc4)CC32)C(=O)N1Cc1ccccc1 (stereo not given in full),15.8µM*,-3.9%,-5.9%,u
CCCCc1ccc2[nH]cc(CCN)c2c1,-25.5%,14.3%,-3.5%,-1.2%
CCN1C(=O)NC(=O)/C(=C/c2cc(C)n(-c3sc(C)c(C)c3C#N)c2C)C1=O,u,8.9%,-7.3%,0.0%
CCC(CC)c1cc([C@H]2CN3CC[C@H]2C[C@@H]3COC(=O)Nc2ccc(C(C)(C)C)cc2)nc(-c2ccncc2)n1,50.1µM*,x,x,x
CC=C(CC)C1(CCC)C(=O)NC(=S)NC1=O,u,x,-2.6%,x
CC(=O)OC1C(=O)OCC23CCC4(C)OC4C2OC2CC(OC(=O)C=CC=CC(=O)OCCC1C)C3(C)C21CO1 (stereo not given),-57.7%,x,-0.9%,x
CSc1nccc(N2CCC3(CCCN(CC4CC4)C3)C2)n1 (stereo not given),5.7%,x,x,x
CC1=C(O)C(=O)C=C2C1=CC=C1[C@@]2(C)CC[C@@]2(C)[C@@H]3C[C@](C)(C(=O)O)CC[C@]3(C)CC[C@]12C,2.43µM*!,x,x,x
Cc1nc(-c2ccccc2)cc([C@H]2CN3CC[C@H]2C[C@@H]3CNC(=O)C2CCC2)n1,23.0%[176 µM],x,x,x
COc1ccccc1/C=C1\C(=O)NC(=S)N(c2ccccc2)C1=O,u,1.0%,-4.3%,4.8%
COc1ccc2c(c1)CC1(CN2C)C(=O)NC(=O)N(CCc2ccccc2)C1=O (stereo not given),39.8µM*,18.9%,-5.5%,-8.5%
CC=C(C)C1(CCC)C(=O)NC(=S)NC1=O,31.6µM*,x,-5.0%,x
FC(F)(F)c1ccc(CNCCc2ccc3c(c2)OCO3)cc1,1.78µM*,24.8%,-5.1%,-0.9%
CC(C)CN1Cc2ccccc2-n2ccnc2C12CCN(C(=O)c1ccn[nH]1)CC2,-1.0%,x,x,x
Cc1cc(Cc2c(O)[nH]c(=S)[nH]c2=O)ccc1OC(C)C,20µM*,13.9%,-10.8%,0.7%
CC(C)COc1ccc(Cc2c(O)[nH]c(=S)[nH]c2=O)cc1,8.91µM*,-12.3%,-2.4%,1.7%
SMILES,ALOX12 inh,Eya2 phos inh,PTAP TSG101 blk,USP2a inh
CCCN1CCc2cc(O)cc3c2C1Cc1ccc(O)c(O)c1-3 (stereo not given),7.94µM*,x,x,x
C=CCn1c(O)c(Cc2ccc(OCC)cc2)c(=O)[nH]c1=O,-9.6%,-23.8%,-6.3%,-0.4%
COc1cccc(CN2CCN(C(=O)COc3ccc4ccccc4c3)CC2)c1,0.8%,-2.4%,-3.0%,-1.6%
COc1ccc(NC(=O)NC[C@H]2C[C@@H]3CCN2C[C@@H]3c2cc(-c3ccccc3Br)nc(C)n2)cc1,35.5µM*,x,x,x
C#C[C@H]1CN2CC[C@H]1C[C@@H]2COC(=O)Nc1ccc(OC(F)(F)F)cc1,45.2%[176 µM],x,x,x
COC(=O)c1nc(-c2ccc3c(n2)C(=O)C(N)=C(OC)C3=O)c(N)c(-c2ccc(OC)c(OC)c2O)c1C,15.8µM*,u,0.4%,-2.2%
COCCO[C@H]1COCCN(C2CCOCC2)C1,38.8%[176 µM],x,x,x
COc1cc(CN2CCN(C(=O)COc3ccc4ccccc4c3)CC2)cc(OC)c1O,1.58µM*,x,x,x
C=CCN1C(=O)/C(=C/c2cccs2)C(=O)NC1=S,44.7µM*,-7.7%,0.3%,0.4%
COc1cccc(CNCCc2c[nH]c3ccccc23)c1,-23.0%,7.2%,-5.9%,-0.3%
CCOC(=O)Nc1ccc(NCc2ccc(F)cc2)nc1N,u,50.1µM*!,-5.5%,u
C[N+]1(CC(COCc2ccccc2)OC(=O)Cc2ccccc2)CCOCC1 (stereo not given),39.8µM*,2.9%,-5.6%,1.9%
COc1cc2c(cc1OCc1ccccc1)N(C(=O)c1ccccc1OC)CC21CCN(C)CC1,-6.1%,x,x,x
CC(O)C1C=CC=CC(=O)OC2CC3OC4C5OC5(C)CCC4(COC(=O)C4OC4(C)C(O)CO1)C2(C)C31CO1 (stereo not given),31.6µM*,x,1.1%,x
Clc1ccc(CNCCc2ccc3c(c2)OCO3)cc1,4.47µM*,-10.2%,-0.1%,-5.2%
Cc1cc(Br)ccc1N1C(=O)CC(=O)NC1=O,44.7µM*,3.2%,-2.1%,-0.5%
CN(C)c1ccc(/C=C2\C(=O)NC(=O)N(CCc3ccc(F)cc3)C2=O)cc1,15.8µM*,9.4%,-0.1%,-0.3%
O=C(Nc1ccccc1F)N1[C@H]2CC[C@@H]1c1cncnc1C2,-5.6%,x,x,x
Clc1ccc(N2CCN(Cc3ccccc3Cl)CC2)cc1,u,-1.5%,1.2%,0.4%
O=C(Cc1cccc(F)c1)N1[C@H]2CC[C@@H]1c1cnc(-c3ccc(F)cc3)nc1C2,17.0%,x,x,x
CC12CCC(O)CC1CCC1[C@@H]2CCC2(C)C(C3=CC(=O)OC3)C(O)CC12O (stereo not given in full),-7.2%,x,x,x
CC(C)S(=O)(=O)N1CC[C@@H]2COCCN(C)[C@@H]2C1,57.4%,x,x,x
N#CC(C#N)=NNc1ccc(-n2ccc(C(F)(F)F)n2)cc1,28.2µM*,12.1%,-1.9%,1.3%
C=CCN1C(=O)NC(=O)/C(=C\c2ccc(-c3ccccc3[N+](=O)[O-])o2)C1=O,35.5µM*,-5.4%,-1.9%,3.6%
O=C1NC(=O)N(Cc2ccco2)C(=O)/C1=C/c1ccc(-c2cccc([N+](=O)[O-])c2)o1,x,-5.0%,-0.6%,1.7%
Cc1cccc(OCC(=O)N2[C@H]3CC[C@@H]2c2cnc(-c4ccc(F)cc4)nc2C3)c1,24.6%,x,x,x
CC1CCC(=O)O1 (stereo not given),3.2%[176 µM],x,x,x
O=C(O)c1cccc2c1NC(C(=O)O)C1CC(Sc3ccccc3[N+](=O)[O-])C(Cl)C21 (stereo not given),3.16µM*,-6.6%,-4.3%,u
